# From PubChem BioAssay AID1159580 (chemical genetic matrix, 2015)
# Values joined by “and” are separate entries in the source; they are usually repeats but may differ in a detail not shown here. Equal values may be shown once. In all, about 5,500 compounds went through this assay and about 2,000 (36%) were called active. Inconclusive results (about 18%) are left out. No stated cut-off is given here; in the data, active means normalized growth mostly below about 0.91 (no sharp cut-off); inconclusive means no clear call, values can overlap the other calls; inactive means mostly above about 0.92. The list shows a part of the results. The source holds several records for some structures; these can differ, active in one and inactive in another.
# Test: chemical genetic growth profiling, strain panel (AID 1159580);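 further: tested at 20 µM; growth read once vehicle control cultures reached saturation at 30 °C; 1 = growth at the plate median or of vehicle wells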
# Conditions: growth OD
smiles,measurement,setting,value
O=C(CCCN1CCC(O)(c2ccc(Cl)cc2)CC1)c1ccc(F)cc1,normalized growth,"S. cerevisiae deletion strains, locus YJR043C, strain POL32, stronger effect = lower value",0.93 (inactive)
same,normalized growth,"S. cerevisiae deletion strains, locus YJR066W, strain TOR1, stronger effect = lower value",0.939 (inactive)
same,normalized growth,"S. cerevisiae deletion strains, locus YJR075W, strain HOC1, stronger effect = lower value",0.819 (active)
same,normalized growth,"S. cerevisiae deletion strains, locus YKL009W, strain mrt4, stronger effect = lower value",0.963 (inactive)
same,normalized growth,"S. cerevisiae deletion strains, locus YKL068W, stronger effect = lower value",1.02 (inactive)
same,normalized growth,"S. cerevisiae deletion strains, locus YKL085W, strain MDH1 (second series), stronger effect = lower value",1.02 (inactive)
same,normalized growth,"S. cerevisiae deletion strains, locus YKL085W, strain MDH1, stronger effect = lower value",1.02 (inactive)
same,normalized growth,"S. cerevisiae deletion strains, locus YKL160W, strain elf1, stronger effect = lower value",0.904 (inactive)
same,normalized growth,"S. cerevisiae deletion strains, locus YKR001C, strain vps1, stronger effect = lower value",0.247 (active)
same,normalized growth,"S. cerevisiae deletion strains, locus YKR026C, strain gcn3, stronger effect = lower value",1.03 (inactive)
same,normalized growth,"S. cerevisiae deletion strains, locus YKR091W, strain srl3, stronger effect = lower value",1.03 (inactive)
same,normalized growth,"S. cerevisiae deletion strains, locus YLL001W, strain dnm1, stronger effect = lower value",0.958 (inactive)
same,normalized growth,"S. cerevisiae deletion strains, locus YLL026W, stronger effect = lower value",0.947 (inactive)
same,normalized growth,"S. cerevisiae deletion strains, locus YLL041C, strain sdh2, stronger effect = lower value",1.02 (inactive)
same,normalized growth,"S. cerevisiae deletion strains, locus YLR027C, strain aat2, stronger effect = lower value",0.911 (active)
same,normalized growth,"S. cerevisiae deletion strains, locus YLR039C, strain RIC1, stronger effect = lower value",1.39 [resistant] (active)
same,normalized growth,"S. cerevisiae deletion strains, locus YLR058C, strain SHM2, stronger effect = lower value",0.746 (active)
same,normalized growth,"S. cerevisiae deletion strains, locus YLR102C, strain apc9, stronger effect = lower value",1.02 (inactive)
same,normalized growth,"S. cerevisiae deletion strains, locus YLR113W, strain HOG1, stronger effect = lower value",1.03 (inactive)
same,normalized growth,"S. cerevisiae deletion strains, locus YLR221C, strain rsa3, stronger effect = lower value",0.923 (inactive)
same,normalized growth,"S. cerevisiae deletion strains, locus YLR258W, strain gsy2, stronger effect = lower value",0.938 (inactive)
same,normalized growth,"S. cerevisiae deletion strains, locus YLR262C, strain YPT6 (second series), stronger effect = lower value",0.893 (inactive)
same,normalized growth,"S. cerevisiae deletion strains, locus YLR262C, strain YPT6, stronger effect = lower value",1.37 (inactive)
same,normalized growth,"S. cerevisiae deletion strains, locus YLR268W, strain sec22, stronger effect = lower value",0.794 (active)
same,normalized growth,"S. cerevisiae deletion strains, locus YLR320W, strain mms22, stronger effect = lower value",0.49 (active)
same,normalized growth,"S. cerevisiae deletion strains, locus YLR330W, strain CHS5, stronger effect = lower value",0.849 (active)
same,normalized growth,"S. cerevisiae deletion strains, locus YLR342W, strain FKS1 (second series), stronger effect = lower value",0.726 (active)
same,normalized growth,"S. cerevisiae deletion strains, locus YLR342W, strain FKS1, stronger effect = lower value",1.01 (inactive)
same,normalized growth,"S. cerevisiae deletion strains, locus YLR357W, strain rsc2, stronger effect = lower value",1.19 [resistant] (active)
same,normalized growth,"S. cerevisiae deletion strains, locus YLR370C, strain arc18, stronger effect = lower value",0.965 (inactive)
same,normalized growth,"S. cerevisiae deletion strains, locus YLR371W, strain rom2, stronger effect = lower value",1 (inactive)
same,normalized growth,"S. cerevisiae deletion strains, locus YLR384C, strain iki3, stronger effect = lower value",0.999 (inactive)
same,normalized growth,"S. cerevisiae deletion strains, locus YLR418C, strain cdc73, stronger effect = lower value",0.496 (active)
same,normalized growth,"S. cerevisiae deletion strains, locus YML016C, strain PPZ1, stronger effect = lower value",0.915 (active)
same,normalized growth,"S. cerevisiae deletion strains, locus YML032C, strain rad52, stronger effect = lower value",0.82 (active)
same,normalized growth,"S. cerevisiae deletion strains, locus YML120C, strain ndi1, stronger effect = lower value",0.932 (inactive)
same,normalized growth,"S. cerevisiae deletion strains, locus YML124C, strain tub3, stronger effect = lower value",0.994 (inactive)
same,normalized growth,"S. cerevisiae deletion strains, locus YMR058W, strain fet3, stronger effect = lower value",0.821 (active)
same,normalized growth,"S. cerevisiae deletion strains, locus YMR078C, strain ctf18, stronger effect = lower value",1.01 (inactive)
same,normalized growth,"S. cerevisiae deletion strains, locus YMR125W, strain sto1, stronger effect = lower value",0.876 (active)
same,normalized growth,"S. cerevisiae deletion strains, locus YMR129W, stronger effect = lower value",1.03 (inactive)
same,normalized growth,"S. cerevisiae deletion strains, locus YMR205C, strain PFK2, stronger effect = lower value",0.949 (inactive)
same,normalized growth,"S. cerevisiae deletion strains, locus YMR223W, strain ubp8, stronger effect = lower value",0.8 (active)
same,normalized growth,"S. cerevisiae deletion strains, locus YMR231W, strain pep5, stronger effect = lower value",1.01 (inactive)
same,normalized growth,"S. cerevisiae deletion strains, locus YMR263W, strain SAP30, stronger effect = lower value",0.996 (inactive)
same,normalized growth,"S. cerevisiae deletion strains, locus YMR307W, strain GAS1, stronger effect = lower value",0.526 (active)
same,normalized growth,"S. cerevisiae deletion strains, locus YNL067W, strain RPL9B, stronger effect = lower value",0.844 (active)
same,normalized growth,"S. cerevisiae deletion strains, locus YNL071W, strain lat1, stronger effect = lower value",0.552 (active)
same,normalized growth,"S. cerevisiae deletion strains, locus YNL153C, strain GIM3, stronger effect = lower value",0.826 (active) and 0.893 (inactive)
same,normalized growth,"S. cerevisiae deletion strains, locus YNL175C, strain NOP13, stronger effect = lower value",0.664 (active)
same,normalized growth,"S. cerevisiae deletion strains, locus YNL183C, strain NPR1, stronger effect = lower value",0.971 (inactive)
same,normalized growth,"S. cerevisiae deletion strains, locus YNL197C, strain WHI3, stronger effect = lower value",0.997 (inactive)
same,normalized growth,"S. cerevisiae deletion strains, locus YNL209W, strain ssb2, stronger effect = lower value",0.933 (inactive)
same,normalized growth,"S. cerevisiae deletion strains, locus YNL224C, strain SQS1, stronger effect = lower value",1.04 (inactive)
same,normalized growth,"S. cerevisiae deletion strains, locus YNL233W, strain BNI4, stronger effect = lower value",0.751 (active)
same,normalized growth,"S. cerevisiae deletion strains, locus YNL248C, strain rpa49, stronger effect = lower value",0.818 (active)
same,normalized growth,"S. cerevisiae deletion strains, locus YNL250W, strain rad50, stronger effect = lower value",1 (inactive)
same,normalized growth,"S. cerevisiae deletion strains, locus YNL271C, strain bni1, stronger effect = lower value",1 (inactive)
same,normalized growth,"S. cerevisiae deletion strains, locus YNL298W, strain CLA4, stronger effect = lower value",1.02 (inactive)
same,normalized growth,"S. cerevisiae deletion strains, locus YNL307C, strain MCK1, stronger effect = lower value",0.815 (active)
same,normalized growth,"S. cerevisiae deletion strains, locus YNL322C, strain KRE1 (second series), stronger effect = lower value",1.11 [resistant] (active)
same,normalized growth,"S. cerevisiae deletion strains, locus YNL322C, strain KRE1, stronger effect = lower value",0.884 (active)
same,normalized growth,"S. cerevisiae deletion strains, locus YNR049C, strain mso1, stronger effect = lower value",1.04 (inactive)
same,normalized growth,"S. cerevisiae deletion strains, locus YNR052C, strain pop2, stronger effect = lower value",0.737 (active)
same,normalized growth,"S. cerevisiae deletion strains, locus YOL012C, strain htz1",1.18 (inactive)
same,normalized growth,"S. cerevisiae deletion strains, locus YOL147C, strain pex11, stronger effect = lower value",0.941 (inactive)
same,normalized growth,"S. cerevisiae deletion strains, locus YOR001W, strain rrp6, stronger effect = lower value",0.871 (active)
same,normalized growth,"S. cerevisiae deletion strains, locus YOR061W, strain CKA2, stronger effect = lower value",0.942 (inactive)
same,normalized growth,"S. cerevisiae deletion strains, locus YOR069W, strain VPS5, stronger effect = lower value",0.963 (inactive)
same,normalized growth,"S. cerevisiae deletion strains, locus YOR070C, strain gyp1, stronger effect = lower value",0.29 (active)
same,normalized growth,"S. cerevisiae deletion strains, locus YOR080W, strain dia2, stronger effect = lower value",0.969 (inactive)
same,normalized growth,"S. cerevisiae deletion strains, locus YOR083W, strain WHI5 (second series), stronger effect = lower value",0.977 (inactive)
same,normalized growth,"S. cerevisiae deletion strains, locus YOR083W, strain WHI5, stronger effect = lower value",0.944 (inactive)
same,normalized growth,"S. cerevisiae deletion strains, locus YOR106W, strain vam3, stronger effect = lower value",0.935 (inactive)
same,normalized growth,"S. cerevisiae deletion strains, locus YOR136W, strain idh2, stronger effect = lower value",0.98 (inactive)
same,normalized growth,"S. cerevisiae deletion strains, locus YOR144C, strain elg1, stronger effect = lower value",1 (inactive)
same,normalized growth,"S. cerevisiae deletion strains, locus YOR184W, strain ser1, stronger effect = lower value",0.847 (active)
same,normalized growth,"S. cerevisiae deletion strains, locus YOR231W, strain MKK1, stronger effect = lower value",0.991 (inactive)
same,normalized growth,"S. cerevisiae deletion strains, locus YOR265W, strain rbl2, stronger effect = lower value",0.974 (inactive)
same,normalized growth,"S. cerevisiae deletion strains, locus YOR270C, strain vph1, stronger effect = lower value",0.381 (active)
same,normalized growth,"S. cerevisiae deletion strains, locus YOR290C, strain snf2, stronger effect = lower value",0.843 (active)
same,normalized growth,"S. cerevisiae deletion strains, locus YOR316C, strain cot1, stronger effect = lower value",1.02 (inactive)
same,normalized growth,"S. cerevisiae deletion strains, locus YPL051W, strain arl3, stronger effect = lower value",0.789 (active)
same,normalized growth,"S. cerevisiae deletion strains, locus YPL078C, strain atp4, stronger effect = lower value",0.914 (inactive)
same,normalized growth,"S. cerevisiae deletion strains, locus YPL106C, strain sse1, stronger effect = lower value",1.17 [resistant] (active)
same,normalized growth,"S. cerevisiae deletion strains, locus YPL240C, strain hsp82, stronger effect = lower value",1 (inactive)
same,normalized growth,"S. cerevisiae deletion strains, locus YPL241C, strain CIN2, stronger effect = lower value",0.89 (active) and 0.969 (inactive)
same,normalized growth,"S. cerevisiae deletion strains, locus YPL256C, strain CLN2, stronger effect = lower value",0.99 (inactive)
same,normalized growth,"S. cerevisiae deletion strains, locus YPR119W, strain clb2, stronger effect = lower value",1.04 (inactive)
same,normalized growth,"S. cerevisiae deletion strains, locus YPR141C, strain kar3, stronger effect = lower value",1.04 (inactive)
same,normalized growth,"S. cerevisiae deletion strains, locus YPR163C, strain tif3, stronger effect = lower value",0.575 (active)
same,normalized growth,"S. cerevisiae deletion strains, locus YPR167C, strain met16, stronger effect = lower value",0.942 (inactive)
same,normalized growth,"S. cerevisiae deletion strains, strain wtn01, stronger effect = lower value",0.776 (active)
same,normalized growth,"S. cerevisiae strains, strain wild type, stronger effect = lower value",0.833 (active)
